This is one part of a sample in which hits are shown more often than they occur.
Shiga inhibitor: A qHTS for Small Molecule Inhibitors of Shiga Toxin. Vero cells, Shiga toxin protein synthesis inhibition reporter. inhibition, % at 38.7 µM. actives 9.2% (n = 290,000); in the data active means inhibition mostly above about 28%, no sharp cut-off; inactive means mostly below about 43%; further: 0% is about no effect
Cycloheximide cs: Cycloheximide Counterscreen for Small Molecule Inhibitors of Shiga Toxin; cell reporter, cycloheximide protein synthesis inhibition counterscreen; max response, %; actives 12% (n = 300,000); in the data active means max response mostly above about 13%, no sharp cut-off; inactive means mostly below about 14%; further: read at 38.3 µM for the half of the compounds with a filed dose; 0% is about no effect
SARS PLpro yeast: qHTS of Yeast-based Assay for SARS-CoV PLP; S. cerevisiae expressing SARS-CoV PLpro, growth rescue; Potency, µM (highest dose often 32.9 µM), for the others: at the highest dose activity, positive = growth rescue, most hits filed as activators; actives 0.19% (n = 330,000); AID 485353, 2010; calls by dose curve; further: potency means the concentration at half of the fitted maximal effect; 0% is about no effect; nearly all actives have a fitted effect of over 55% in size
NS1 inh: qHTS Assay for Inhibitors of Influenza NS1 Protein Function. Potency, µM (series often up to 46.1 µM), for the others: at the highest dose activity, positive = more growth. actives 0.4% (n = 270,000). AID 2326, 2010; calls by dose curve; further: potency means the concentration at half of the fitted maximal effect; actives are rising curves; nearly all actives have a fitted effect of over 50% in size
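Read-out: OD600 growth recovery of NS1-expressing budding yeast. Cells grown overnight at 30C in -URA glucose medium, washed, resuspended and diluted 1:100 in 2% galactose assay medium, pH 6.0. Same strain lacking NS1 served as positive control.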
LmPK inh: qHTS Assay for Inhibitors of Leishmania Mexicana Pyruvate Kinase (LmPK) | Q27686 | purified LmPK, Kinase-Glo ATP luminescence, 1 h | Potency, µM (highest dose often 57.5 µM), for inactives: at the highest dose activity change, negative = inhibition, usual class: inhibitors | actives 0.37% (n = 290,000) | AID 1721, 2009; further: potency means the concentration at half of the fitted maximal effect; on the % scale 0 is the no-effect control and ±100 the full control effect
Target sequence (Q27686 whole entry, looked up): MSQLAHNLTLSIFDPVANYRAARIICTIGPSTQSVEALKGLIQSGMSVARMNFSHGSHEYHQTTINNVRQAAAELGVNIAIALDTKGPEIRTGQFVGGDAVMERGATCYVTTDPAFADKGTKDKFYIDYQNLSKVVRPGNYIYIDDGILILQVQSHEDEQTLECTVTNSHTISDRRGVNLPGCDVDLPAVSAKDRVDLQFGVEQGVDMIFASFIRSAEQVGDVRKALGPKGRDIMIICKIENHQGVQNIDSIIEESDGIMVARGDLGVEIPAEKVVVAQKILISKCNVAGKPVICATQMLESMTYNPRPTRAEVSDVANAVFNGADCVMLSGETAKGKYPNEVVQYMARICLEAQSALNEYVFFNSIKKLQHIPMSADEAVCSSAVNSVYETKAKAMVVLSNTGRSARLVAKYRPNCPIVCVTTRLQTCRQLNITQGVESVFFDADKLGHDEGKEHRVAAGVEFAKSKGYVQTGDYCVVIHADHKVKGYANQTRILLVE
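Purified LmPK (0.1 nM) converted ADP (0.1 mM) to ATP with PEP (0.5 mM) in imidazole buffer pH 7.2 with KCl and MgCl2, 1 h at room temperature. ATP was read by Kinase-Glo luminescence; data normalized to uninhibited and no-enzyme controls.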
Tb PYK inh: qHTS of Trypanosoma Brucei Inhibitors; pyruvate kinase (Trypanosoma brucei), Q57TT1; TbPYK enzyme, Kinase-Glo Plus ATP luminescence, 45 min; Potency, µM (titrated, usually from 76.8 µM), without a hit: top-dose activity, negative = inhibition, actives largely listed as inhibitors; actives 0.12% (n = 410,000); further: potency means the concentration at half of the fitted maximal effect; on the % scale 0 is the no-effect control and ±100 the full control effect; nearly all actives have a fitted effect of over 50% in size
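Quantitative HTS: titrated library compounds versus trypanosomal pyruvate kinase in TEA buffer (pH 7.2) containing KCl, MgCl2, BSA and Tween-20. Reactions were initiated with ADP, 130 uM final. Kinase-Glo Plus luminescence was read after 45 min at RT.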
* = called active by the depositor; ? = inconclusive; . = no result given; + = active, no number. Unless noted, the call rests on the fitted dose curve; in most records, active means well fitted curve in the direction sought with a large enough effect; inconclusive means small, poorly fitted or top-dose-only effect, or another doubt; inactive means no such curve, though single readings can be large; an effect the other way counts as inactive or inconclusive.

SMILES | Shiga inhibitor | Cycloheximide cs | SARS PLpro yeast | NS1 inh | LmPK inh | Tb PYK inh
CCOc1ccc(-c2cc(NC(=O)c3ccccc3)c(C(=O)OC)s2)cc1 | . | . | . | . | . | 2.4%
Cc1cccc(N=Nc2ccc(O)c3ncccc23)c1 | + | 45.6* | . | -72.0% | -11.1% | -18.7%
O=C(Nc1nc(-c2ccc(F)c(F)c2)cs1)Nc1ccc(F)cc1F | -2.1 | 9.2 | 1.4% | 3.1% | -0.5% | 2.0%
CC(=O)c1ccc(-c2ccccc2)cc1 | 41.8* | 57.8* | 2.7% | 2.7% | -5.1% | -3.5%
COCCOCCn1c(/C=C/c2ccccc2)nc2ccccc21 | 28.1 | 20.1* | -2.3% | -5.5% | 14.1µM* | -6.9%
Cc1nn(CC(=O)c2cccc(Cl)c2)c(C)c1[N+](=O)[O-] | 22.8 | 24.2* | 0.5% | . | 3.2% | -4.6%
Cc1ccc(NC(=O)c2cccc3c2C(=O)N(C2CCCCC2)C3)c(Cl)c1 | -2.3 | -3.4 | 10.7% | 1.4% | -2.6% | -5.9%
Cc1ccc(NC(=O)COC(=O)c2ccco2)cc1C | . | . | -5.9% | . | . | 0.6%
S=c1[nH]nc(Cc2n[nH]c(=S)n2-c2ccccc2)n1-c1ccccc1 | -10.4 | -4.9 | 0.7% | 11.6% | -1.4% | ?
C=CCN1CC[C@]23c4c5ccc(O)c4O[C@H]2/C(=N/NC(=O)c2ccccc2)CC[C@@]3(O)[C@H]1C5 | . | . | . | ? | . | -20.9%
O=C(O)CSc1ncccc1[N+](=O)[O-] | . | . | . | -3.8% | . | .
O=[N+]([O-])c1ccccc1/C=N/N1CCN(c2ccccn2)CC1 | 46.9* | 36.8* | -10.2% | -11.6% | -8.8% | -4.6%
CC1(C(=O)Nc2ccc3c(c2)OCO3)CCN1C(=O)CC1CC1 (configuration not stated) | . | . | . | . | . | -3.2%
CCOc1ccc(NC(=O)C(C)Sc2nc3ncccc3o2)cc1 (configuration not stated) | . | . | . | . | . | -7.6%
Cc1ccc(NC(=O)NCc2c(C)nn(C)c2C)cc1Cl | 74.8* | 26.2* | -5.5% | -7.1% | 3.0% | 4.0%
COc1ccc(NC(=O)CCCN2C(=O)C3CC=CCC3C2=O)cc1 (configuration not stated) | 40.0* | 23.9* | 7.9% | -0.3% | 0.7% | -4.0%
CCOc1ccc(CCNC(=O)c2ccc(CSCc3ccccc3C)o2)cc1OCC | . | . | . | . | . | -3.9%
CN(C1=C(NC(=O)c2ccc(Cl)cc2)C(=O)c2ccccc2C1=O)c1ccccc1 | 50.3* | 20.3* | -24.5% | 26.5% | -25.2% | -14.2%
c1ccc(-c2noc(-c3ccc4c(c3)OCO4)n2)cc1 | 108.8* | 63.5* | 0.0% | 1.5% | 15.8µM* | -14.9%
O=[N+]([O-])c1ccccc1C=NN1CCCCCC1 | . | . | . | . | . | -1.8%
Cc1ccc(C(C)C)c(OCc2ccc(C(=O)N/N=C/c3ccc(C(=O)O)cc3)cc2)c1 | 24.7 | 11.3* | -0.7% | -46.1% | 4.7% | 2.6%
COc1ccccc1C(=O)OCc1ccc2sc(C)nc2c1 | 77.9* | 28.3* | 12.4% | -40.2% | -4.0% | -3.8%
Cc1ccc(C(=O)Nc2ccc3c(c2)OCCO3)o1 | 34.9 | 30.7* | -15.5% | -16.2% | ? | -19.2%
Cc1ccc(S(=O)(=O)N2CCOCC2)cc1C(=O)NC(=S)N1CC(C)OC(C)C1 (configuration not stated) | 5.1 | 0.7 | -0.4% | -7.2% | 0.2% | -0.1%
Cn1cccc1CC(=O)N/N=C/c1cccc2ccccc12 | 33.1* | 22.1* | -3.6% | 20.3% | 6.0% | 4.7%
SMILES | Shiga inhibitor | Cycloheximide cs | SARS PLpro yeast | NS1 inh | LmPK inh | Tb PYK inh
O=C(Cc1nc2ccccc2[nH]1)c1ccc(Cl)cc1 | 62.2* | 23.3* | -1.5% | -17.8% | -3.5% | 2.9%
Cc1cc(C(=O)NC2=NCCS2)c2ccccc2n1 | 29.8 | 7.2 | -1.3% | . | 7.2% | 0.3%
CC(=O)OC[C@H]1O[C@@](COC(C)=O)(O[C@H]2O[C@H](COC(C)=O)[C@@H](OC(C)=O)[C@H](OC(C)=O)[C@H]2OC(C)=O)[C@@H](OC(C)=O)[C@@H]1OC(C)=O | . | . | . | . | . | -7.3%
O=C(CC(c1cccs1)N1Cc2ccccc2C1=O)Nc1ccc(F)c(Cl)c1 (configuration not stated) | . | . | . | . | . | -2.3%
Cc1c(C(=O)OC(C)C)sc(NC(=O)C2c3ccccc3Oc3ccccc32)c1C(=O)OC(C)C | . | . | . | . | . | -2.8%
COc1ccc(-c2oc3cccnc3c2/C=C/c2ccc(OC)c(OC)c2)cc1 | 17.3 | 9.9* | 1.5% | ? | 1.7% | -7.2%
Cc1ccc(NC(=O)NCCN2CCCCC2)cc1C | 18.9 | 8.1 | 1.7% | -12.9% | 2.8% | -0.9%
CCc1ccc(NC(=O)c2ccc(CN3CC(=O)N4CCCCC4C3=O)cc2)cc1 (configuration not stated) | . | . | . | . | . | -2.5%
CCCCOc1ccc(CC2CCC(=O)NC2=O)cc1 (configuration not stated) | 2.9 | 12.9* | -0.4% | -4.0% | -11.7% | 2.7%
C[n+]1cc[nH]c1SCC(=O)c1ccccc1 | 57.6 | 37.2* | 6.3% | -3.6% | -15.1% | -13.7%
O=C(Nc1ccc2c(c1)OCCO2)c1cc2sccc2n1Cc1ccccc1 | 126.3* | 23.5 | -8.7% | 5.1% | 3.8% | 1.5%
COc1ccc(S(=O)(=O)n2ccc(-c3cnc(-c4ccccc4)s3)n2)cc1 | 37.2 | 16.6* | -1.8% | ? | 1.7% | -8.4%
Cc1cc(C)c(C)c(S(=O)(=O)N2CCCN(C)CC2)c1C | -10.8 | -8.8 | 2.0% | 5.2% | -0.9% | 3.3%
CN(C)c1ccc(/C=N/N2CCN(c3ccccn3)CC2)cc1 | 90.7* | 34.4* | 0.5% | -1.9% | ? | -19.0%
CCN1CCN(CCC(=O)Nc2ccccc2OC)CC1 | 25.9 | -4.0 | 2.7% | -1.9% | 5.6% | 1.8%
Cc1ccc(C)c(NC(=O)CSc2ccc3nc(-c4ccccc4)cn3n2)c1 | . | . | . | . | . | -14.0%
N/C(=N\OC(=O)c1ccco1)c1ccc(Br)cc1 | 95.0* | 38.7* | -15.5% | -184.6% | -21.9% | 4.2%
Cc1c(O)ccc(-c2n[nH]c(C(=O)O)c2-c2nc3ccccc3s2)c1O | 59.3* | 23.5* | -1.4% | 13.6% | 3.5% | -9.7%
Cc1c(C#N)c(O)n(C)c(=O)c1N=Nc1ccc(S(N)(=O)=O)cc1 | 107.7* | 27.1 | 0.4% | . | 0.6% | -3.8%
NNC(=O)c1cccc(COc2ccc(Br)cc2)c1 | 148.7* | 67.7* | -30.1% | 26.6% | 0.7% | 9.1%

Bioassay records from PubChem BioAssay.
